FAK inh: FAK kinase inhibitors, primary screen, biochemical; biochemical FAK kinase activity assay; inhibition, %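 (tested at 7 µM)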; 97,000 tested, 0.84% active; AID 727, 2007; in the data active = inhibition above about 19%;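 also: 0% = DMSO and 100% = reference compound high control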
D1 mod: D1 CRE-luciferase signal change, two-sided – cell-based, HEK293 D1, dopamine EC30, D1 allosteric modulator project, primary screen; D(1A) dopamine receptor (Homo sapiens), P21728; dopamine EC30 potentiation; actives deviate in either direction; B-score at 10 µM; 58,000 tested, 5.9% active; AID 641, 2007;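 active = luminescence count or its row- and column-corrected plate score outside the 99.7% band of the plate's sample wells, on either side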
Target sequence (P21728 whole entry, looked up): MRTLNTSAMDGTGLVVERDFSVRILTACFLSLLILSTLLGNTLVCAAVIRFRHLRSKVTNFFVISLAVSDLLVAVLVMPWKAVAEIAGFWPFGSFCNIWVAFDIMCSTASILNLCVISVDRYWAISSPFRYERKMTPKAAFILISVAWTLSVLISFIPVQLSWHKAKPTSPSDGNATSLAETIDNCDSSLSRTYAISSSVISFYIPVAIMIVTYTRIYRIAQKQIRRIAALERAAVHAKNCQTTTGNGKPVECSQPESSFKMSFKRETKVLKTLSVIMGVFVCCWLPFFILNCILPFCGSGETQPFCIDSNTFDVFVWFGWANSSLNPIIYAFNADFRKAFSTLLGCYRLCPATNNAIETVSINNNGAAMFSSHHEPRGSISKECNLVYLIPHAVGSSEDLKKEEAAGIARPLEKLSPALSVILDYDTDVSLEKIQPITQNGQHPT
Mac1 fbg enh: enhancers of CD11b/CD18 adhesion to fibrinogen, primary screen, K562 cells, luminescence. 93,000 tested, 0.07% active. AID 1499, 2009. Integrin beta-2 (Homo sapiens) + Integrin alpha-M (Homo sapiens), P05107+P11215. ATPlite luminescence. activation, % at 10 µM;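 active = 10 µM primary screen giving 50% or more activity, confirmed by 40% or more on retest at that dose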
PTK2B oligo ant: antagonists of Pyk2 self-association, primary screen, Q293 cells, FERM NanoBiT luminescence, HTS | Protein-tyrosine kinase 2-beta (Homo sapiens), Q14289 | active compounds read low | z-score (the deposit names both 25 µM and 10 µM) | 99,000 tested, 0.83% active;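 active = Z-score of -3 or lower, scaled per plate to the spread of control and sample wells; inactive = z-score above -3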;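 also: negative z-score means lost luminescence so less FERM oligomerization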
hDAT+cocaine: changed hDAT dopamine uptake under cocaine IC80, either direction, primary screen, cocaine antagonist project, cell-based, LLC-PK1 hDAT, [14C]-dopamine uptake, MLSMR. Sodium-dependent dopamine transporter (Homo sapiens), Q01959. LLC-PK1 hDAT cells, [14C]-dopamine uptake with cocaine IC80; actives deviate in either direction. B-score at 10 µM. 110,000 tested, 1.3% active. AID 449768, 2010;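 active = Z score or B-score, a plate-position-corrected score, falls beyond the plate's 99.7% confidence bounds, in either direction; inactive = both scores lie inside the 99.7% bounds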;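 also: scored against the spread of the other compound wells on the same plate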
CD11b adhes inh: inhibitors of CD11b/CD18 adhesion to fibrinogen, primary screen, K562 cells, luminescence. Integrin beta-2 (Homo sapiens) + Integrin alpha-M (Homo sapiens), P05107+P11215. inhibition, % at 10 µM. ATPlite luminescence; Mn2+ added to activate the integrin. 93,000 tested, 0.54% active;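 active = primary inhibition of 50% or more at 10 µM, then 40% or more on retest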
D1 mod confirm: D1 receptor positive allosteric modulators, retest, confirmation, cell-based, HEK293 D1, CRE-luciferase, duplicate. luminescence at 10 µM. shares compounds with D1 mod. dopamine EC30 potentiation; active compounds read high. 2,200 tested, 88% active. AID 642, 2007;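 active = luminescence in either of two replicates above the same-plate mean plus 3 SD of the low-dose dopamine control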
D1 no dopamine: D1 receptor agonism without dopamine, confirmation, mechanism study for D1 allosteric modulator project, cell-based, HEK293 D1, CRE-luciferase, secondary assay 1; luminescence, no dopamine; active compounds read high; 1,900 tested, 0.8% active; AID 646, 2007; shares compounds with D1 mod; luminescence at 10 µM; in the data active = luminescence above about 3900
Isoprot counter: counter-screen for D1 modulators: isoproterenol response in HEK293 cells; shares compounds with D1 mod; HEK293 D1 CRE-luciferase, isoproterenol EC30 counter-screen; calls only at 10 µM; 2,200 tested, 63% active; AID 647;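 active = luminescence in either replicate above plate mean of wells with a partly effective reference agonist dose plus 3 SD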;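 also: isoproterenol raises cAMP through native beta-adrenoceptor Gs so signal bypasses D1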
* = called active by the depositor; i = inactive; . = not tested or not shown; + = active, no number. Many of the other results were omitted from the sample, so hits are more common in it than they were.

SMILES	FAK inh	D1 mod	Mac1 fbg enh	PTK2B oligo ant	hDAT+cocaine	CD11b adhes inh	D1 mod confirm	D1 no dopamine	Isoprot counter
CCOC(=O)c1c(NC(=O)Cc2cccs2)sc(C(=O)N2CCCCC2)c1C	-1	12*	0	-0.84	0.83	-19	17816*	1812	+
CCNC(=S)N(Cc1ccccc1)Cc1nc2ccccc2c(=O)[nH]1	.	.	.	-0.79	.	.	.	.	.
CCn1c(=O)c2cc(S(=O)(=O)NC3CCCCC3)ccc2n(CC)c1=O	8	4.2*	0	-1.6	-1.1	-35	6924*	1232	i
Fc1cccc(-n2c(-c3ccco3)nc3nc4ccccc4nc32)c1	-1	9.2*	-4	-0.04	-0.77	-7	16260*	1552	+
Cc1ccc(CCNS(=O)(=O)c2cnc[nH]2)cc1	.	3.2*	0	0.74	0.0069	-24	6464*	1552	i
Nc1c(-c2ccccc2)cnn1-c1cccc([N+](=O)[O-])c1	10	.	.	-0.75	-0.022	.	.	.	.
CC(=O)N1[C@H](Cc2ccccc2)C=C[C@]1(C)C(=O)NCc1ccccn1	.	.	.	.	-1.3	.	.	.	.
O=c1oc2ccccc2c(Nc2ccc(O)cc2)c1[N+](=O)[O-]	6	.	.	-0.78	1.4	.	.	.	.
COc1ccc(-c2ccc(SCC(=O)NCc3ccco3)nn2)cc1OC	12	15*	-6	0.99	0.87	-10	17224*	.	+
CCOC(=O)c1cn2nc(-c3ccc(OCC)cc3)cc2nc1C1CCN(C(=O)OC(C)(C)C)CC1	0	.	4	0.03	-0.84	2	.	.	.
CCc1cccc(NC(=O)Cn2c(=O)oc3cc(S(=O)(=O)N4CCOCC4)ccc32)c1	-6	.	-1	.	0.92	19	.	.	.
O=C(NCc1cccs1)C1CC(c2ccccc2O)=NO1 (configuration not stated)	2	2.8*	-5	0.8	.	-8	6344*	1416	i
c1ccc2c(c1)CCCN2c1nc2ccccc2n2cnnc12	3	7*	1	.	0.019	-6	9840*	1760	i
COC(=O)c1sccc1-n1cccc1C(=O)C(=O)N1CC(C)OC(C)C1 (configuration not stated)	0	.	0	0.03	1.8	-26	.	.	.
CC1(C)Cc2nc(-c3ccccc3)n3cnnc3c2CO1	.	9.5*	-1	0.58	-0.041	0	13436*	1760	+
O=C(CCC(=O)NC1CCCCCC1)Nc1nnc(C(F)(F)F)s1	-1	.	-3	0.42	0.41	-6	.	.	.
COc1ccc(Nc2ncccc2C(=O)NCc2ccccc2)cc1	1	.	-5	-1.1	0.92	-2	.	.	.
CC(C)(C)n1nnnc1C(c1cc2cc3c(cc2[nH]c1=O)OCCO3)N1CCSCC1 (configuration not stated)	0	1.1	-4	-0.3	-0.41	-13	.	.	.
CCc1ccc2[nH]c(=O)c(CN(Cc3nnnn3C3CCCC3)C3CCCCC3)cc2c1	.	2.5*	-2	-0.8	0.98	17	8428*	1592	i
O=S(=O)(c1cccs1)N1CCN(c2ccccn2)CC1	6	11*	.	-0.72	1.3	.	10548*	1832	i
CS(=O)(=O)N(CC(=O)N1CCCCCC1)c1ccc(Br)cc1	1	0.0021	-2	0.55	-0.97	-40	.	.	.
CC1=NNC(=O)C1CCC(=O)N/N=C/C(Br)=C/c1ccccc1 (configuration not stated)	.	.	0	.	.	-19	.	.	.
N#Cc1c(-c2ccccc2)cc(C2CC2)nc1N	.	25*	2	-0.09	-0.0069	-5	29052*	1688	+
O=C(NCc1nc2ccccc2[nH]1)C1=C[C@@H](c2ccc3c(c2)OCO3)C[C@@H](OCc2ccc(CO)cc2)O1	.	.	.	.	0.79	.	.	.	.
Cc1ccc2nc(N3CCC(C(=O)O)CC3)nc(-c3ccccc3)c2c1	0	6.5*	-1	0.05	0.26	-6	10876*	1380	+
SMILES	FAK inh	D1 mod	Mac1 fbg enh	PTK2B oligo ant	hDAT+cocaine	CD11b adhes inh	D1 mod confirm	D1 no dopamine	Isoprot counter
O=C(Nc1sc2c(c1C(=O)NCc1cccnc1)CCCC2)c1ccco1	1	12*	-1	-2	0.49	.	17940*	1360	+
COc1cccc(C2C(C(=O)c3cccs3)=C(O)C(=O)N2CCN(C)C)c1OC (configuration not stated)	0	2.5*	0	-0.35	-0.0023	-16	5748	.	i
NC(=O)CSc1nc2scc(-c3ccco3)c2c(=O)n1-c1ccccc1	1	3.4*	0	1.4	0.37	2	10400*	.	i
Cc1ccc(Cn2cnc3ccccc32)cc1	2	.	-2	0.9	-0.38	8	.	.	.
CC(=O)/C=C1/SC(CC(=O)O)C(=O)N1c1ccccc1 (configuration not stated)	0	.	.	0.65	-1.5	.	.	.	.
Cc1ccc(Cn2c(SCC(C)C)nc3c2c(=O)[nH]c(=O)n3C)cc1	-5	7*	-2	0.45	-0.13	5	15640*	1512	+
CCOc1ccccc1NC(=O)CSc1ncnc2c1oc1ccccc12	-290	3.6*	-1	-1.8	1.3	5	6488*	1512	+
CNc1oc(-c2cccs2)nc1C#N	10	.	.	1	.	.	.	.	.
CCCc1nc2oc3c(NCCOCCO)ncnc3c2c2c1COC(C)(C)C2	.	14*	-2	-0.79	1.3	-3	18640*	.	+
CC(=O)Nc1ccc(N2C(C(C)=O)=NN(c3ccccc3)C2c2cccs2)cc1 (configuration not stated)	0	.	1	-2.7	-0.49	-5	.	.	.
Cc1cc(C(F)F)n2ncc(C(=O)NCc3ccccc3C(F)(F)F)c2n1	0	5.3*	.	-0.53	0.12	.	8576*	.	+
COC(=O)c1ccccc1NC(=O)COc1ccccc1	0	5.8*	0	-1.9	-0.38	-11	14156*	1628	+
Cc1cccc(C)c1OCc1nc2ccccc2c(=O)n1/N=C/c1c[nH]c2ccccc12	.	.	2	.	.	8	.	.	.
